Measured values from PubChem BioAssay (NCI).
About 79,000 compounds went through this panel and 15% of them were active in at least one assay; those are over-represented in the sample as a whole. Unmarked numbers belong to inactive results. Activity calls are given as the source filed them. Rule as the data show it: active = growth inhibition above about 70%; inactive = the rest.

Assay: NCI Yeast Anticancer Drug Screen. Data for the mec2-1 strain (AID 157)
Details: S. cerevisiae mec2-1 strain, at 50.0 µM (retest, dose inferred, filed as 5.0), hits give high values
Outline: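 Each compound was tested on mec2-1 yeast, a strain altered in DNA damage repair or cell cycle control. Growth inhibition is reported relative to vehicle.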
For `Cc1ccc(-n2c(CSc3ccc(Cl)cc3)nnc2SCc2nc3ccccc3[nH]2)cc1`, the growth inhibition was -9%. For `CC(=O)Nc1cccc(C(=O)O)c1`, the growth inhibition was -4%. For `COc1ccc2c(c1)CCCN2CCCCCCCCCN1CCCCC1`, the growth inhibition was 53%. `CN(C)C(=O)/N=c1\ss/c(=N\C(=S)N(C)C)n1-c1ccccc1` gave a growth inhibition of 56%. With `Clc1ccc(-c2nnc(-c3ccccn3)o2)c(Cl)c1` the growth inhibition was 80% (active). `CC(O)CC(O)CC1CCCO1` (centres undefined) gave a growth inhibition of 9%. For `CC[C@]1(O)C[C@H]2[C@@H]3CCc4cc(OC)ccc4[C@H]3CC[C@]2(C)[C@H]1O`, the growth inhibition was 98% (active). In the case of `CCCCCCCCCCCCCCCCCCOS(=O)(=O)O` (tested in a mixture with another compound), the growth inhibition is reported as 76% (active). In the case of `C/C(=N\NC(=S)N1CCCC1)c1nc2ncccc2[nH]1`, the growth inhibition is reported as 94% (active). In the case of `CC(C)(C)C1=NN=C2c3ccccc3C(=O)C21` (centres undefined), the growth inhibition is reported as 44%. `O=C(O)c1ccc(N=CC2CO2)cc1` (centres undefined) showed a growth inhibition of 64%. In the case of `CCC1(C)C(C#N)(C#N)C1(C#N)C#N`, the growth inhibition is reported as 95% (active). In the case of `COc1ccc(N(C)Sc2ccccc2)cc1`, the growth inhibition is reported as 65%. With `C/C(CCn1[nH]c(=O)ccc1=O)=N\NS(=O)(=O)c1ccc(C)cc1` the growth inhibition was 15%. Work on `CCC[n+]1ccc(/C=N\NC(N)=S)c2ccccc21` yielded a growth inhibition of 36%. `O=S1CCS(=O)C1c1ccccc1` (centres undefined) showed a growth inhibition of 26%. Work on `NC(=O)c1c(Cl)nc2n1CCS2` yielded a growth inhibition of -2%. With `CC(C)S(=O)(=O)ON1C(=O)c2ccc(N(C)C)cc2C1=O` the growth inhibition was 33%. In the case of `C=Cc1cc(=O)oc2cc(OC)ccc12`, the growth inhibition is reported as 99% (active).
